Laboratory results: PubChem BioAssay (NCI)
This is part of a sample that, as a whole, favours compounds with a hit. Of some 83,000 tested, about 20% had one in any assay.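 The endpoint reported here, percent growth, reads 100 for growth as untreated, 0 for no net growth and -100 for all cells dead.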 A number with no mark means an inactive call. The source made the active and inactive calls. The calls were made as follows: active = growth percent below 10; inactive = the rest.

Experiments:
Assay in all cases: NCI-60 one-dose screen, 48 h (100 = growth as untreated, 0 = no growth, -100 = all killed)
Conditions in all cases: 10 µM unless noted
[1] = tested on: NCI-H23 lung
[2] = tested on: NCI-H226 lung
[3] = tested on: NCI-H322M lung
[4] = tested on: HOP-62 NSCLC
[5] = tested on: NCI-H460 lung
[6] = tested on: HOP-92 NSCLC
[7] = tested on: NCI-H522 lung
[8] = tested on: A549/ATCC NSCLC
[9] = tested on: 786-0 renal
[10] = tested on: COLO 205 colon
[11] = tested on: DU-145 prostate
[12] = tested on: K-562 leukemia
[13] = tested on: MALME-3M melanoma
[14] = tested on: MDA-MB-231 breast
[15] = tested on: RXF 393 renal
[16] = tested on: SF-268 CNS
[17] = tested on: SF-295 CNS
[18] = tested on: SF-539 CNS
[19] = tested on: M14 melanoma
[20] = tested on: UACC-257 melanoma

| Structure (SMILES) | growth [1] | growth [2] | growth [3] | growth [4] | growth [5] | growth [6] | growth [7] | growth [8] | growth [9] | growth [10] | growth [11] | growth [12] | growth [13] | growth [14] | growth [15] [%] | growth [16] | growth [17] | growth [18] | growth [19] | growth [20] |
| --- | --- | --- | --- | --- | --- | --- | --- | --- | --- | --- | --- | --- | --- | --- | --- | --- | --- | --- | --- | --- |
| c1ccc(COc2ccc3[nH]cc(CCN(Cc4ccccc4)Cc4ccccc4)c3c2)cc1 | 77.5% | 73.8% | 100% | 99.4% | 91.6% | 81.6% | 82.9% | 85.2% | 91.9% | 101% | 98.8% | 71.1% | 91.3% | 83.3% | 91.2 | 92.4% | 91.4% | 97.1% | 98.6% | – |
| O=C(NCCN1CC1)C(=O)NCCN1CC1 | 90.5% | 87.4% | 102% | 84.5% | 58% | 103% | 62.7% | 75.3% | 98.3% | 88.7% | 90.2% | 87.9% | 103% | 99.3% | – | 77.8% | 51% | 101% | 92.9% | 85.1% |
| COC(=O)CC12CC(NC(=O)c3csc([C@@H](C[C@H](C(C)C)N(C)C(=O)[C@@H](NC(=O)[C@H]4CCCCN4C)C(C)C)OC(C)=O)n3)(C1)C2 | 21.3% | 23.1% | 43% | 6.8% (active) | 7.76% (active) | 35.7% | 10.8% | 18% | 12% | -54.7% (active) | 14% | 9.94% (active) | 51% | 6.67% (active) | – | 26.1% | -7.27% (active) | -12.8% (active) | 7% (active) | – |
| Clc1ccc(COC(Cn2ccnc2)c2ccc(Cl)cc2Cl)cc1 (stereo not given) | 54.2% | 70.2% | 84.9% | 75.1% | 33.2% | 26% | 36.4% | 51.7% | 68.5% | 68.8% | 71.6% | -4.49% (active) | 42.9% | 57.6% | – | 52.1% | 17.9% | 87.7% | 58.9% | 61.9% |
| Clc1ccc2nnnn2n1 | 54.4% | 66.6% | 85.2% | 55.7% | 20.7% | -3.54% (active) | 13.2% | 77.3% | 23% | -77.3% (active) | 3.28% (active) | -11.3% (active) | 66.2% | 36.8% | – | 25% | 67.7% | 47% | 37.7% | 41.1% |
| ClCCN(CCCl)c1ccc(/C=N/Nc2ncnc3nc[nH]c23)cc1 | 68.8% | 79% | 97.7% | 82% | 39.1% | 81.3% | 61% | 87.7% | 80.2% | 90.5% | 62.8% | 61.2% | 106% | 96.2% | – | 58.9% | 57.8% | 72.7% | 76.7% | 106% |
| CC(=O)/C=C/c1ccc2c(c1)OCO2 | 95.4% | 95.2% | 104% | 102% | 107% | 89% | 84.7% | 95.2% | 99% | 107% | 104% | 106% | 92% | 95.1% | – | 106% | 94.1% | 102% | 100% | 91.7% |
| CN1C(=O)C23CC4(C56CC78SSC(CO)(C(=O)N7C5Nc5ccccc56)N(C)C8=O)c5ccccc5NC4N2C(=O)C1(CO)SS3 (stereo not given) | -72.9% (active) | -100% (active) | -94.5% (active) | -86.4% (active) | -89.4% (active) | -99% (active) | -85.9% (active) | -88.5% (active) | -97.4% (active) | -87.8% (active) | -100% (active) | -30.3% (active) | -76.7% (active) | -94.1% (active) | – | -97.8% (active) | -93.8% (active) | -86.4% (active) | -83.3% (active) | -94.9% (active) |
| CCNc1nc(Cl)nc(NCC)n1 | 111% | 90.4% | 100% | 93% | 102% | 65.1% | 105% | 85.7% | 108% | 102% | 123% | 35.1% | 133% | 104% | – | 102% | 84.1% | 97.2% | 101% | 89% |
